Data on 8 compounds can be found in ChEMBL document CHEMBL3988442, “University of Dundee, Small-Polar-MMV Screening Library” (2021).

For some of these results: Results with a measured potency or affinity are listed apart.

Common to all, as to parameters: scale not given: direction of the effect not stated beside the values
Assay [1] deals with Protein translocase subunit SecA (Escherichia coli (strain K12)) (UniProt P10408). The experiment in a line: Assay to Identify E. coli SecA ATPase Inhibitors. It counts as functional. To be noted: 30 µM.
Sequence of Protein translocase subunit SecA (Escherichia coli (strain K12)) (P10408 whole entry): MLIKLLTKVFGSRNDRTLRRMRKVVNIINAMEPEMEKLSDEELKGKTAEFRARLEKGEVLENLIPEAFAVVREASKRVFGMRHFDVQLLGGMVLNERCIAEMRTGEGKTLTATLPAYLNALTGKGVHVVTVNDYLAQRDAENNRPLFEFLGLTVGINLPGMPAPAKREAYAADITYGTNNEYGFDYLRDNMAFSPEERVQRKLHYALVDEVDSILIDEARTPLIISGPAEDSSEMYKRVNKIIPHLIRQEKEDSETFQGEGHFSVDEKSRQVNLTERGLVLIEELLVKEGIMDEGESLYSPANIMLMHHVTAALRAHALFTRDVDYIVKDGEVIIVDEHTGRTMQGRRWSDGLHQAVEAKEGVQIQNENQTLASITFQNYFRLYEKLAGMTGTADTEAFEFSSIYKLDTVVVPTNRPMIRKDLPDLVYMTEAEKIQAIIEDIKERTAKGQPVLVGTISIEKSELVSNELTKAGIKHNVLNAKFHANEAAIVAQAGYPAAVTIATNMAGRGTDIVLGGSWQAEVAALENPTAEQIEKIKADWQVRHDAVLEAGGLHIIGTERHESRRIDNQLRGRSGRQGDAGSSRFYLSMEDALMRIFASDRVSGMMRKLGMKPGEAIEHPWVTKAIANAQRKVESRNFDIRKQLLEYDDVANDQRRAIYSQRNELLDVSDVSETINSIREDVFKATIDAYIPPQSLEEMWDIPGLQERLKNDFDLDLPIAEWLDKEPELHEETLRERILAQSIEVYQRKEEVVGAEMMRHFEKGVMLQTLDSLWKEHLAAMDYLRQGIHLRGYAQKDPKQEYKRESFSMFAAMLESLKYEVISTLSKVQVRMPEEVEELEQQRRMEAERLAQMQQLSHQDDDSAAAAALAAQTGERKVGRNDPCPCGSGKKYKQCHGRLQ
Assay [2] deals with T1, Ubiquitin-activating enzyme e1, putative (Leishmania donovani (strain BPK282A1)) (UniProt E9BSI1).
T1 sequence (whole entry): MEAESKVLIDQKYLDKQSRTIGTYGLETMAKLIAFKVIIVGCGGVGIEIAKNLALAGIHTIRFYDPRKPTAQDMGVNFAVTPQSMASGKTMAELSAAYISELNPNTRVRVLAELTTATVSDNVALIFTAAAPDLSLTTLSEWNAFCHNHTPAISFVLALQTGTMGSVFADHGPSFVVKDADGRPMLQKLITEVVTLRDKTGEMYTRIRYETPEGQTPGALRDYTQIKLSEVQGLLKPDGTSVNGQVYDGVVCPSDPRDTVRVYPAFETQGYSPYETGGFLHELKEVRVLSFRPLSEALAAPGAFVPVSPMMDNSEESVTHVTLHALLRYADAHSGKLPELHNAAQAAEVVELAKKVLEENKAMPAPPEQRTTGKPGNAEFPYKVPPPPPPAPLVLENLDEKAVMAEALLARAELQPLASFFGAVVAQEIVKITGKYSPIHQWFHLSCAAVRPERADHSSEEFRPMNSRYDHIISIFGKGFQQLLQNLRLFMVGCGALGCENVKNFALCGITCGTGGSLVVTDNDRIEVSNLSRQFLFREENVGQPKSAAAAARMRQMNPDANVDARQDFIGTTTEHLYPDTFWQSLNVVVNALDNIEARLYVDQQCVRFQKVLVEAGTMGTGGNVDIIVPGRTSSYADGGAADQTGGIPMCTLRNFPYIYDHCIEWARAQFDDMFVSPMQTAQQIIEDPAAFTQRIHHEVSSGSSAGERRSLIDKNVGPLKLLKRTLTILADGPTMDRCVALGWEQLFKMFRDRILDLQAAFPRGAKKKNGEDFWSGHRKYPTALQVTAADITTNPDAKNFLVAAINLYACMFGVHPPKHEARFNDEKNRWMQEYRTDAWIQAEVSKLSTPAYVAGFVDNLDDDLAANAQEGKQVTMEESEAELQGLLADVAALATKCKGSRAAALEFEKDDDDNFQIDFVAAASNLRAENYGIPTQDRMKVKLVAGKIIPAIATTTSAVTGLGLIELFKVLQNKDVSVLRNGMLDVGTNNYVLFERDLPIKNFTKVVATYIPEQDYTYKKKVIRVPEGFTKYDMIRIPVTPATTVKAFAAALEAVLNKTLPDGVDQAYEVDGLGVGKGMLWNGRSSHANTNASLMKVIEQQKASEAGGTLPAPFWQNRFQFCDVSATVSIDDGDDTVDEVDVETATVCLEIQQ
Nature of the assay: Leishmania donovani Ubiquitin Activating Enzyme (LdE1). In kind it is functional. To be noted: 30 µM.

The target of assay [3] is AMP-activated protein kinase, AMPK (Homo sapiens) (UniProt P54646+O43741+P54619+Q9UGJ0+Q9Y478+Q13131+Q9UGI9). The experiment in a line: AMP-dependent Kinase enzyme assay. An in vitro enzyme assay that detects ADP turnover that is directly proportional to AMPK activity. This uses naive AMPK that is activated during the assay with MK-8722. In kind it is functional. To be noted: 30 µM.

Assay [4] addresses Sialic acid-binding Ig-like lectin 9 (Homo sapiens) (UniProt Q9Y336). The experiment in a line: Hs-Siglec9 ALPHAscreen SOP 20170721. To be noted: 10 µM.
Assay [5] has as its system Trypanosoma cruzi. Nature of the assay: Trypanosoma cruzi phosphomannomutase and mannose-1-phosphate guanylyltransferase assay. In kind it is functional. The following applies: 10 µM.
Assay [6] addresses T2, Arginase-2, mitochondrial (Homo sapiens) (UniProt P78540).
T2 sequence (whole entry): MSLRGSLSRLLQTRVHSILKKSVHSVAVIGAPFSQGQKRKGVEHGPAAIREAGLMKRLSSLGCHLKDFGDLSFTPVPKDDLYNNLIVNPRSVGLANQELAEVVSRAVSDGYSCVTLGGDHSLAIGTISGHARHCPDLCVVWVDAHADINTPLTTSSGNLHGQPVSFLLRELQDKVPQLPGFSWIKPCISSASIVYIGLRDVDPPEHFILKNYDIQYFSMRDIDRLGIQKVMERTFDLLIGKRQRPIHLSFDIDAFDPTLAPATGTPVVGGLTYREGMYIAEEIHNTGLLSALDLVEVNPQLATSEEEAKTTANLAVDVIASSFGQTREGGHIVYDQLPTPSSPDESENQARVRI
Nature of the assay: in vitro enzyme assay to detect the production of urea directly proportional to the activity of Arginase II. Also: in the data most compounds retested in dose-response had high values. It counts as functional. The following applies: 33.3 µM.

Assay [7] concerns the target T3, Proteasome subunit beta (Trypanosoma cruzi) (UniProt O96673).
T3 sequence (whole entry): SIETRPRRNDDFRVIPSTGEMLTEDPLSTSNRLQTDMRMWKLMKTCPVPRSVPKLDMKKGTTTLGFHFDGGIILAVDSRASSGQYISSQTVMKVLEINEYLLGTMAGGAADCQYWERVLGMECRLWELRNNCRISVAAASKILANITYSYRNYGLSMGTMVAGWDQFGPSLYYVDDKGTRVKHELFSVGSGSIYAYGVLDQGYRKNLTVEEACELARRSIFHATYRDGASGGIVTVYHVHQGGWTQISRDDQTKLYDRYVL
Nature of the assay: Trypanosoma cruzi proteasome chymotrypsin-like activity (TcProtChymo) assay. Also: in the data most compounds retested in dose-response had high values. In kind it is functional. To be noted: 9.37 µM.

The species named for assay [8] is Homo sapiens. The experiment in a line: To identify inhibition of the IFN signalling (Jak-Stat) pathway via expression of an eGFP reporter gene under the control of an IFN-stimulated response element (ISRE) containing MxA promoter. To be noted: 30 µM. In kind it is functional. In general terms: In a reporter assay the amount or activity of a reporter protein is the signal.

Assay [9] has as its target T4, Tyrosyl-tRNA synthetase, putative (Trypanosoma cruzi (strain CL Brener)) (UniProt Q4DSP6).
T4 sequence (whole entry): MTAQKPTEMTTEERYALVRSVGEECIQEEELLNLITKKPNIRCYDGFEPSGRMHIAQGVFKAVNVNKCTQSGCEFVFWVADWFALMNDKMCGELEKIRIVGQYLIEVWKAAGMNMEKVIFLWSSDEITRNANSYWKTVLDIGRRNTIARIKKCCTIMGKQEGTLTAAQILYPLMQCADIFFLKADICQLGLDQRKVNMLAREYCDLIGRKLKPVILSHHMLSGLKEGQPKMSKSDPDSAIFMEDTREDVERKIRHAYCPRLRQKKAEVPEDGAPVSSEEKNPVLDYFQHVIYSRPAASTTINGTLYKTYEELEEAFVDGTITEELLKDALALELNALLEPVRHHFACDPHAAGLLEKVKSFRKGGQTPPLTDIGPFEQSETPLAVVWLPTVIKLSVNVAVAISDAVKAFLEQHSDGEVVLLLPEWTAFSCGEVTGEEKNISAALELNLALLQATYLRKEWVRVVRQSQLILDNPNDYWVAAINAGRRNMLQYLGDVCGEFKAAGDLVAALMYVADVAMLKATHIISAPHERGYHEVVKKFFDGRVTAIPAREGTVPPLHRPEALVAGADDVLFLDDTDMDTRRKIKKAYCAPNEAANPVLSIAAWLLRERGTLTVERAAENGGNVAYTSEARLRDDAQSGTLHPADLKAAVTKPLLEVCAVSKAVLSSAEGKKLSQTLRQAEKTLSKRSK
Nature of the assay: Trypanosoma cruzi tyrosyl tRNA synthetase (TcYRS) _High Tyrosine SOP. Also: in the data most compounds retested in dose-response had high values. In kind it is functional. To be noted: 30 µM.

Assay [10] deals with T4, Tyrosyl-tRNA synthetase, putative (Trypanosoma cruzi (strain CL Brener)). The experiment in a line: Trypanosoma cruzi tyrosyl tRNA synthetase (TcYRS) SOP. It counts as functional. The following applies: 30 µM.
Assay [11] deals with Chromo domain-containing protein 1 (Saccharomyces cerevisiae (strain ATCC 204508 / S288c) (Baker's yeast)) (UniProt P32657). Nature of the assay: ScCHD-1 Enzyme Inhibition Assay. Also: in the data most compounds retested in dose-response had high values. It counts as functional. The following applies: 30 µM.
Sequence of Chromo domain-containing protein 1 (Saccharomyces cerevisiae (strain ATCC 204508 / S288c) (Baker's yeast)) (P32657 whole entry, the tested form may be a part): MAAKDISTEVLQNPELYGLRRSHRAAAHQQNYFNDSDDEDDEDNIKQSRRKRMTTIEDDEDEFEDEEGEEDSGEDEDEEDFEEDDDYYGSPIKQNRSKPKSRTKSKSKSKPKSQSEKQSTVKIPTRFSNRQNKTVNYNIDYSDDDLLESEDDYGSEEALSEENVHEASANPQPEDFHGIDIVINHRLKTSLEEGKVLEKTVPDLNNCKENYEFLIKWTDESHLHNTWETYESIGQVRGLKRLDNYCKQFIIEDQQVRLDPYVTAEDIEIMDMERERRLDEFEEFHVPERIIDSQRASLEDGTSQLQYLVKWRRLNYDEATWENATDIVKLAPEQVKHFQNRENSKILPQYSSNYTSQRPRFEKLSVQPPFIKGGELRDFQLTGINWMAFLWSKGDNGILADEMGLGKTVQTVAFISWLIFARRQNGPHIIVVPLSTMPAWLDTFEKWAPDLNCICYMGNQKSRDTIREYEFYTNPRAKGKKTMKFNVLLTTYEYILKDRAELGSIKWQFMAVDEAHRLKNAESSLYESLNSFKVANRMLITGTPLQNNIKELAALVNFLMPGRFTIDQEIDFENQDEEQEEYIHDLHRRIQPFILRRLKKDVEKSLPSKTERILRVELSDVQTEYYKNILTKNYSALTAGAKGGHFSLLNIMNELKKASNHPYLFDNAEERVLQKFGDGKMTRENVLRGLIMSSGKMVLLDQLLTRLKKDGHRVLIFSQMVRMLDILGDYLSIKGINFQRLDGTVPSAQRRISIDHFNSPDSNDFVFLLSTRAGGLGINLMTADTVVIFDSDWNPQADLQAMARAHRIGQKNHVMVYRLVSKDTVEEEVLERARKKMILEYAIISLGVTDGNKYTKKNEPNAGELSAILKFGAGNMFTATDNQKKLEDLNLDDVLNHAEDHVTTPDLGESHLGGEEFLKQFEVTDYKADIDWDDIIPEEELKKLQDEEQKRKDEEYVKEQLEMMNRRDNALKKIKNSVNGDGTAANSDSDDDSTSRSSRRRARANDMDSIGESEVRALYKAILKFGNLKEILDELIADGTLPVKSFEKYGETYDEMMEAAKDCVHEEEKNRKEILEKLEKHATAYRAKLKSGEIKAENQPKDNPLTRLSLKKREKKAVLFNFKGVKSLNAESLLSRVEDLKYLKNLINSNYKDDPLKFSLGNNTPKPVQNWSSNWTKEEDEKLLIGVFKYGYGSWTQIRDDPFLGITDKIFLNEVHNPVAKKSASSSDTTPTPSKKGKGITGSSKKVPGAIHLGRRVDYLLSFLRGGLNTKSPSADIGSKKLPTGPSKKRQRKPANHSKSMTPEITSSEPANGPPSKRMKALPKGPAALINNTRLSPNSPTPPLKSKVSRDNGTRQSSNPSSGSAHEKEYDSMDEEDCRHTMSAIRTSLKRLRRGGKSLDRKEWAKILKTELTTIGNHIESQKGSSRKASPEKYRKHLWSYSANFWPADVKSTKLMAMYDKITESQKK

Sequence of Sialic acid-binding Ig-like lectin 9 (Homo sapiens) (Q9Y336 whole entry): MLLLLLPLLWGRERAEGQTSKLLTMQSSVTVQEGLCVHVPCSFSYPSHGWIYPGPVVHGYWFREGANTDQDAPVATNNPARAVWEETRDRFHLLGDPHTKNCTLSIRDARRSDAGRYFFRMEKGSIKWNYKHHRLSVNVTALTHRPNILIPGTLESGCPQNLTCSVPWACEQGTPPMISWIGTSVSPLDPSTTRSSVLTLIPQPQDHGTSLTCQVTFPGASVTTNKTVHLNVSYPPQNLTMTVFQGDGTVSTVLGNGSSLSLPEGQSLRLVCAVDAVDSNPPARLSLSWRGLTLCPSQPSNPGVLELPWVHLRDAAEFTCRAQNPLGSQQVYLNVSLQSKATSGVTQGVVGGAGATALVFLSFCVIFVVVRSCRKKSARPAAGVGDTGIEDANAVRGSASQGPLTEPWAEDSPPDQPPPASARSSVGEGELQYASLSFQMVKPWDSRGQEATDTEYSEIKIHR

For the compound `CCc1[nH]ncc1C(=O)N1CCCN(Cc2cnn(C)c2)CC1`, the Percent Effect in assay [1] is 0.347%; in assay [2] it was 15.6%; in assay [3], 6.03%; in [4], -6.37%; in assay [5], -0.0979%; in assay [6], 5.68%. Moreover, the Percent Effect in assay [7] is 8%; in assay [8], 21.9%; in assay [9], 5.71%; in assay [10] it was 18.8%; in assay [11] it was -17.9%.

For `Cc1nc(C2CCCN2Cc2nc(C)c(C)o2)no1` (stereo not drawn), the Percent Effect in assay [1] is -2.9%; in assay [2], 16.2%; in assay [3], -2.94%; in assay [4], -1.49%; in [5], -1.95%; in assay [6], 1.29%. The Percent Effect is 4.49% in assay [7]; -3.4% in [8]; 13.9% in [9]; 25.6% in assay [10]; -5.47% in assay [11].

In the case of `CC(C)c1nc2n(n1)CC(NCc1nnc(C(C)C)o1)CC2` (stereo not drawn), the Percent Effect in [1] was -2.44%; in assay [2] it was 13.5%; in assay [3], 139%; in assay [4] it was 8.12%; in [5], 7.08%; in assay [6], -4.81%. In addition, the Percent Effect in assay [7] is 5.41%; in assay [8], 10.9%; in [9], 6.4%; in assay [10] it was 18.5%; in [11], -8.46%.

`c1cnc(N2CCC3(COCc4cnc(-c5cccnc5)nc43)C2)nc1` (stereo not drawn): the Percent Effect in assay [1] was -3.71%; in [2] it was -2.7%; in assay [3] it was 12.2%; in assay [4] it was -3.8%; in [5] it was -1.86%; in assay [6], -5.41%. The Percent Effect in assay [7] was 1.11%; in assay [8], 3.84%; in assay [9], -1.08%; in assay [10], -10.3%; in [11], -4.41%.

Consider `CCCn1[nH]cc/c1=N\C(=O)CN1CCc2c(nc(C(C)C)n2C)C1`, for which the Percent Effect is -0.801% in assay [1]; 20.8% in assay [2]; -5.35% in [3]; -15.6% in [4]; -2.06% in [5]; -4.84% in assay [6]. Moreover, the Percent Effect in assay [7] is 11.6%; in [8], 18.7%; in assay [9], 8.57%; in [10], 23.5%; in assay [11], -19.2%.

For the compound `COc1ccnc(N2CCN(C(=O)Cc3ccc(C#N)cc3)CC2)n1`, the Percent Effect in assay [1] is -3.03%; in assay [2] it was 13%; in [3], -3.06%; in assay [4] it was 0.369%; in assay [5] it was 3.82%; in assay [6] it was 1.9%. In addition, the Percent Effect is 12.7% in assay [7]; 7.36% in assay [8]; 7.62% in [9]; 23.5% in assay [10]; -7.06% in assay [11].

In the case of `CN(C)c1ccc(CCNC(=O)NCc2ccc(N(C)C)nc2)cc1`, the Percent Effect was -3.23% in assay [1]; 13.5% in [2]; 0.0846% in [3]; 11.2% in [4]; 1.98% in assay [5]; -5.21% in assay [6]. Moreover, the Percent Effect was -4.14% in assay [7]; 5.54% in assay [8]; 7.39% in [9]; 18.5% in assay [10]; -9.13% in [11].

`O=C(Nc1cc(F)ccc1OCC1CCCO1)N1CCCC1` (stereo not drawn): the Percent Effect was -0.769% in assay [1]; 2.6% in assay [2]; -5.42% in assay [3]; 10.4% in assay [4]; 6.55% in [5]; 3.56% in assay [6]. Moreover, the Percent Effect in assay [7] is -2.37%; in assay [8], -1.89%; in assay [9], 2.91%; in assay [10], 14.6%; in assay [11] it was -5.42%.
